# Bioassay records from PubChem BioAssay.
# LGR2 antag: blocks bursicon-induced cAMP signaling via Drosophila LGR2; HEK293 LGR2, CRE-luciferase, bursicon-stimulated, 4 h; inhibition, % at 9.99 µM; 380,000 compounds, 0.35% hits;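 active = drop in luminescence signal, shown as inhibition above about 50% in the replicate tests, limit read from the data, passing the limit was not always enough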;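 note: agonist challenge used bursicon conditioned medium at about half maximal strength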
# TWEAK-Fn14 inh: inhibitors of TWEAK-Fn14 interaction signaling; TWEAK-stimulated Fn14 reporter cells, luciferase luminescence, 8 h; inhibition, % at 10 µM; 360,000 compounds, 2% hits; AID 1159606; in the data active = inhibition above about 50%
# PAX8 reporter: PAX8 transcriptional activity inhibition | RMG-I TPO-luciferase reporter, SteadyGlo, 24 h | inhibition, % at 12.6 µM | 360,000 compounds, 1.2% hits | AID 652154;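 active = mean replicate inhibition at least 60% with every replicate also reaching 60%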;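 note: luciferase light reporting Pax8 driven TPO promoter activity; plate controls were median of neutral control wells for no effect and mitoxantrone controls for full effect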
# TROY NFkB inh: blocks TROY-dependent signaling in reporter cells; Q293 LMP1-TROYcd NF-kB luciferase reporter, 4 h; inhibition, % at 10 µM; 360,000 compounds, 0.98% hits; AID 1347056;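 active = compounds whose plate-normalised and pattern-corrected inhibition of the luciferase reporter signal at the single screening dose is 50% or more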
# LMP1 NFkB inh: Epstein-Barr LMP1 NF-kappaB reporter inhibition | 350,000 compounds, 0.69% hits | LMP1-induced NF-kappaB luciferase reporter cells, luminescence | inhibition, % at 12.5 µM; in the data active = inhibition above about 41%;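 note: 0% = neutral control wells and 100% = reference inhibitor control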
# EWS-Fli inh: blocks EWS/Fli oncoprotein-driven transcription | A673 NR0B1-luciferase reporter, viability-normalised | inhibition, % at 12.6 µM | 350,000 compounds, 0.67% hits;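 active = mean inhibition of at least 50% after viability correction, with every replicate also passing that limit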;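 note: firefly luciferase signal divided by Alamar Blue viability fluorescence both relative to DMSO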
# Numbers without * were called inactive; x = no result shown. A selection: hits, their analogues and other compounds. The true share with any hit is near 3.2%.
SMILES,LGR2 antag,TWEAK-Fn14 inh,PAX8 reporter,TROY NFkB inh,LMP1 NFkB inh,EWS-Fli inh
C[C@H](CO)N1C[C@H](C)[C@@H](CN(C)Cc2ccc(-c3ccccc3)cc2)Oc2ccc(NC(=O)Cc3ccccc3)cc2CC1=O,20,x,94*,x,x,21
COc1ccc(-c2cc(NC=O)c3ncc(-c4cc(OC)c(OC)c(OC)c4)n3c2)cc1,-25,25,72*,12,x,42
c1ccc(CCc2nc(-c3ccccn3)no2)cc1,x,4,x,-64,-23,x
O=C(Nc1ccc(NC(=O)C2CCCCC2)cn1)c1ccco1,x,75*,x,30,37,x
CO[C@H]1CN(C)C(=O)c2ccc(NC(=O)c3ccccc3F)cc2OC[C@@H](C)N(CC2CCOCC2)C[C@H]1C,9,x,-9,x,x,3
C=CCNC(=O)[C@H]1[C@@H]2C(=O)O[C@@H](c3ccccc3)[C@@H](c3ccccc3)N2[C@@H](c2ccccc2OCCO)[C@]12C(=O)N(C(=O)OCCOC)c1ccccc12,x,x,82*,x,x,8
CN1c2ccc(C#Cc3cccnc3)cc2[C@H]2[C@H](CCN2C(=O)C2CC2)[C@@H]1CO,4,x,-28,x,x,-4
O=C(C1=C[C@@H](c2ccc3c(c2)OCO3)C[C@@H](OCc2ccc(CO)cc2)O1)N1CCCCCCC1,x,x,-3,x,x,-9
Cc1noc(C)c1NC(=O)N[C@@H]1C=C[C@@H](CC(=O)NCCCN(C)C)O[C@@H]1CO,7,x,x,x,x,x
CC(=O)CSc1nnc(-c2ccc3c(c2)OCO3)o1,x,58*,-5,31,2,x
